Experimental data published in PubChem BioAssay (NCI).
This is part of a sample that, as a whole, favours compounds with a hit. Of some 79,000 tested, about 15% had one in any assay. Activity calls are given as the source filed them. Cut-off read from the data, not from the text of the source: active = growth inhibition above about 70%; inactive = the rest.

Assay: NCI Yeast Anticancer Drug Screen. Data for the rad50 strain (AID 155);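 note: 0% = growth of vehicle-only cultures of the same strain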
Settings: S. cerevisiae rad50 strain growth inhibition, active compounds read high
Method: Growth inhibition of yeast strains with defined genetic alterations is measured as a screen for potential anti-cancer activity. Selected strains with alterations in DNA damage repair or cell cycle control were exposed to compounds and growth inhibition was measured relative to vehicle treated controls. The strain used in this assay is rad50

[1] = at 5.0 µM (retest, dose inferred, filed as 0.5)
[2] = at 50.0 µM (retest, dose inferred, filed as 5.0)

Measured: growth inhibition

COc1cc(CNc2ccc(C(C)C)cc2)cc(OC)c1OC
inactive: at 1.2 µM 13% | at 3.7 µM 0% | [1] -1% | at 11.0 µM -2% | at 33.0 µM -19% | [2] -3% | at 50.0 µM 32.5%
active: at 100.0 µM 73%

O=C(/C=N/O)Nc1cc(Cl)c(Cl)cc1Cl
inactive: at 1.2 µM -35% | at 3.7 µM -21% | [1] 45% | at 11.0 µM -33% | at 33.0 µM 10% | at 100.0 µM 63%
active: [2] 98% | at 50.0 µM 79.2%

C=Cc1cnc([N+](=O)[O-])n1C
inactive: at 1.2 µM 3% | at 3.7 µM 17% | [1] 23% | at 11.0 µM 52%
active: at 33.0 µM 86% | [2] 87% | at 50.0 µM 78.5% | at 100.0 µM 94%

O=c1[nH]cc(/C=N\Nc2ccccc2)c(=O)[nH]1
inactive: at 1.2 µM 3% | at 3.7 µM 17% | [1] -11% | at 11.0 µM 31% | at 33.0 µM 49% | [2] 40% | at 50.0 µM 61.9% | at 100.0 µM 60%

C(=N/NC1=NCCN1)/c1c2ccccc2c(/C=N\NC2=NCCN2)c2ccccc12
active: at 3.7 µM 85% | [1] 74% | at 11.0 µM 93% | at 33.0 µM 94% | [2] 88% | at 50.0 µM 82.2% | at 100.0 µM 94%
inactive: at 1.2 µM 63%
